A short description of experiment [1]: Nuclear factor erythroid 2-related factor 2/antioxidant responsive element (Nrf2/ARE) small molecule agonists: qHTS cell viability counter screen in human keratinocytes (AID 1919968; active means well fitted curve in the direction sought with a large enough effect in the repeat runs; an effect the other way counts as inactive or inconclusive; further: nearly all actives have a fitted effect of over 55% in size; further: potency means the concentration at half of the fitted maximal effect). The essentials: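 Fluorescence read-out from CellTiter-Fluor after 1 h at 37 C. Wells held HaCaT-derived ARE-luciferase reporter cells (1,500/well) treated 23 h with DMSO-dissolved compounds. Run in the same wells as the luciferase agonist read.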
On the technique in general: qHTS replaces the single test concentration by a dilution series.

Experiment [2] can be described thus: Nuclear factor erythroid 2-related factor 2/antioxidant responsive element (Nrf2/ARE) small molecule agonists: luciferase reporter gene qHTS assay in human keratinocytes (AID 1919969). Further: nearly all actives have a fitted effect of over 35% in size. Further: potency means the concentration at half of the fitted maximal effect. For orientation: Reporter assays use an easily measured gene product as a stand-in for the process of interest.
The target of experiment [3] is Gonadotropin-releasing hormone receptor (Homo sapiens) (UniProt P30968). Briefly: Human gonadotropin-releasing hormone receptor (GnRHR) small molecule agonists, calcium flux assay in GnRHR-HEK293 cells (AID 1920063). Further: nearly all actives have a fitted effect of over 35% in size. The essentials:
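Calcium-dye fluorescence, Ex/Em=480/540, recorded every 1 sec over 3 min after compound addition to GnRHR-HEK293 cells. Cells had been seeded 18 hours earlier and dye-loaded for 1 hour at 37 C. Fifteen concentrations, triplicates.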

For experiment [4], the target named is KiSS-1 receptor (Homo sapiens) (UniProt Q969F8). Description: Human kisspeptin (KISS1R) small molecule agonists, calcium flux assay in KISS1R-HEK293 cells (AID 1920064; active means well fitted curve in the direction sought with a large enough effect in the repeat runs; an effect the other way counts as inactive or inconclusive). The essentials:
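Calcium flux read-out: kinetic fluorescence at Ex/Em=480/540, 1 s intervals over 3 min, after pin-tool compound addition to dye-loaded KISS1R-HEK293 cells. Fifteen concentrations, triplicates.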
On the technique in general: Calcium flux is commonly read through the fluorescence of an indicator in the cells.

The nature of experiment [5]: G protein-coupled receptor (GPCR) small molecule agonists, calcium flux assay: HEK293 wild type cell line counter screen (AID 1920065). The essentials: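 Agonist mode; 18 h seeding at 37 C, 1 h dye load at 37 C; compounds pinned from DMSO, ATP as positive control; kinetic fluorescence 480/540 nm, 3 min, 1 s reads; 15 concentrations, triplicate.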
A short description of experiment [6]: p53 small molecule agonists, cell-based qHTS assay with human liver microsomes (AID 1963577).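 Further: p53 response element beta-lactamase reporter cells with liver microsomes plus NADPH.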 The essentials:
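In this qHTS, p53 response-element beta-lactamase cells receive test compound together with a microsome/NADPH activating system (0.5 mg/mL final each) and are incubated 16 h at 37 C before LiveBLAzer fluorescence detection.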

A short description of experiment [7]: p53 small molecule agonists, cell-based qHTS assay with rat liver microsomes (AID 1963578). In a few lines:
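Agonist mode in p53RE-bla reporter cells, with compounds co-incubated 16 h at 37 C alongside 0.5 mg/mL rat liver microsomes and 0.5 mg/mL NADPH (final), followed by a 2 h LiveBLAzer detection step.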

The nature of experiment [8]: p53 small molecule agonists, cell-based qHTS assay with human liver microsomes: qHTS cell viability counter screen (AID 1963579). Further: nearly all actives have a fitted effect of over 45% in size. In a few lines: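 Metabolically activated exposure: compounds, human liver microsomes and NADPH (0.5 mg/mL final apiece) were added to p53RE-bla cells seeded 5 h earlier, left 16 h at 37 C, and then assessed for viability by CellTiter-Glo luminescence.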

Experiment [9] is described as follows: p53 small molecule agonists, cell-based qHTS assay with rat liver microsomes: qHTS cell viability counter screen (AID 1963580). Further: nearly all actives have a fitted effect of over 45% in size. The essentials: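 Cytotoxicity counter screen: intracellular ATP measured by CellTiter-Glo luminescence in the same wells as the beta-lactamase reporter read, on HCT-116 p53RE-bla cells exposed 16 h at 37 C to compounds with rat liver microsomes and NADPH, each 0.5 mg/mL final.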

Experiment [10] is described as follows: p53 small molecule agonists, cell-based qHTS assay: qHTS cell viability counter screen (AID 1963581). Further: nearly all actives have a fitted effect of over 45% in size. In a few lines:
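Cytotoxicity read-out: ATP-based luminescence (CellTiter-Glo, 30 min RT) measured in the same wells as the p53 reporter assay, HCT-116 p53RE-bla cells, 16 h compound exposure at 37 C.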

A short description of experiment [11]: p53 small molecule agonists, cell-based qHTS assay (AID 1963582; active means well fitted activation curve with a large enough effect in the signal ratio in the repeat runs, not every such curve was filed as active; the % refers to the signal ratio). In a few lines: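 Fluorescence intensity read-out of a beta-lactamase reporter under a p53 response element. Cells were exposed to DMSO-dissolved compounds for 16 h at 37 C, then developed with FRET substrate for 2 h at RT.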
Experiment [12] deals with 5-hydroxytryptamine receptor 2A (Homo sapiens) (UniProt P28223). Briefly: 5-hydroxytryptamine receptor 2A (HTR2A) small molecule antagonists, cell-based qHTS assay (AID 1963586). Further: nearly all actives have a fitted effect of over 45% in size. Further: potency means the concentration at half of the fitted maximal effect. In a few lines:
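CHO cells stably expressing human HTR2A were plated for 18 h at 37 C, then loaded with calcium dye for 1 h. Compounds were preincubated 5 min at room temperature before DOI (4 nM solution) was added. Kinetic fluorescence was read for 3 min.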

The target is the same in experiment [13]. Description: 5-hydroxytryptamine receptor 2A (HTR2A) small molecule agonists, cell-based qHTS assay (AID 1963587). Further: nearly all actives have a fitted effect of over 30% in size. Further: potency means the concentration at half of the fitted maximal effect. The essentials: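 CHO cells stably expressing human HTR2A, plated 18 h, loaded with calcium dye 1 h at 37 C. Agonist mode: compounds added and intracellular calcium fluorescence recorded kinetically for 2 min at 1 sec intervals.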
Experiment [14] addresses Muscarinic acetylcholine receptor M1 (Homo sapiens) (UniProt P11229). Description: Cholinergic receptor muscarinic 1 (CHRM1) small molecule antagonists, cell-based qHTS assay (AID 1963588). Further: nearly all actives have a fitted effect of over 40% in size. The essentials:
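Compounds were tested at 15 concentrations in three independent runs. Dye-loaded CHRM1-CHO cells were exposed 5 min at room temperature before stimulation by acetylcholine added at 50nM. Intracellular calcium was read kinetically on FDSS for 3 min.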

Experiment [15] can be described thus: cAMP Responsive Elements (CRE) small molecule antagonists, cell-based qHTS assay (AID 1963591; active means well fitted inhibition curve with a large enough effect in the signal ratio in the repeat runs, not every such curve was filed as active; the % refers to the signal ratio). In a few lines: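 HEK293T CRE-bla; 18 h preincubation; compound pin-transfer; NKH477 0.25 uM final, 3 h, 37 C; LiveBLAzer FRET substrate 2 h RT.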
Experiment [16] concerns the target Beta-2 adrenergic receptor (Homo sapiens) (UniProt P07550). Briefly: Adrenergic beta2 receptor (ADRB2) small molecule antagonists, cell-based qHTS assay (AID 1963592). Further: series mostly up to about 92 µM; nearly all actives have a fitted effect of over 50% in size. In a few lines: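 Assay format: CHO-ADRB2 cells, 18-20hr seeding at 37C/5% CO2, then compound plus 1nM isoproterenol agonist mix for 0.5hr RT. Homogeneous time-resolved fluorescence cAMP detection after 1hr, expressed as 665/615 nm ratio.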

The target in experiment [17] is D(2) dopamine receptor (Homo sapiens) (UniProt P14416). Briefly: Dopamine D2 receptor (DRD2) small molecule antagonists, cell-based qHTS assay (AID 1963595; active means well fitted inhibition curve with a large enough effect in the signal ratio in the repeat runs, with a control signal flat; the % refers to the signal ratio). In a few lines: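 Stable D2 receptor HEK293 line, 24 h after seeding. Compound preincubated 10 min, then quinpirole (12 nM) with forskolin analogue NKH477 (200 nM), 30 min, room temperature. Detection by time-resolved FRET of cAMP.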
Sequence of D(2) dopamine receptor (Homo sapiens) (P14416 whole entry, looked up): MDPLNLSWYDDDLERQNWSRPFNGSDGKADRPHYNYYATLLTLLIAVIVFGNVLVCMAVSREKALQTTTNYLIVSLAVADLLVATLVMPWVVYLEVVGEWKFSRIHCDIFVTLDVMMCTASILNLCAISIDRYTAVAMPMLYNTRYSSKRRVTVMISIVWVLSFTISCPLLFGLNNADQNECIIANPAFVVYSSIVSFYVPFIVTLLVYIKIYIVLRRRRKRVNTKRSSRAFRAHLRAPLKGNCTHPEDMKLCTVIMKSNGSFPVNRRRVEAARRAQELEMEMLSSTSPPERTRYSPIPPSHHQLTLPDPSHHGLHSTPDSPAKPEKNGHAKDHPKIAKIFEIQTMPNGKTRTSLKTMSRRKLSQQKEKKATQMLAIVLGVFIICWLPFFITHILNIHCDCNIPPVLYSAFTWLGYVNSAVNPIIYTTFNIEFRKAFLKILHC

Experiment [18] has as its target Muscarinic acetylcholine receptor M1 (Homo sapiens) (UniProt P11229). Description: Cholinergic receptor muscarinic 1 (CHRM1) small molecule agonists, cell-based qHTS assay (AID 1963589). Further: nearly all actives have a fitted effect of over 35% in size. In a few lines:
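Calcium flux read-out: kinetic fluorescence at 1 sec intervals after pin-tool compound addition to dye-loaded CHRM1-CHO cells (human M1). Agonist mode; 15 concentrations tested in triplicate independent runs.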

Experiment [19] has as its target D(2) dopamine receptor (Homo sapiens) (UniProt P14416). Briefly: Dopamine D2 receptor (DRD2) small molecule agonists, cell-based qHTS assay (AID 1963594). Further: nearly all actives have a fitted effect of over 35% in size. The essentials: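 HEK293 cells stably expressing human DRD2, pre-treated with PDE inhibitor Ro20-1724 (0.1 mM final) and compound 10 min at room temperature, then stimulated with NKH477 (200nM […]) for 30 min. cAMP read by HTRF (665/620 nm).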

Experiment [20] in a line: cAMP Responsive Elements (CRE) small molecule agonists, cell-based qHTS assay (AID 1963590). In a few lines: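 Beta-lactamase reporter readout: LiveBLAzer B/G FRET substrate, 2 h at room temperature, added after 3 h compound treatment of CRE-bla HEK 293T cells at 37 C/5% CO2.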

Values without a mark were called inactive. Inconclusive results are not listed. Calls of active or inactive are those of the source. Unless noted, the call rests on the fitted dose curve.

Sequence of Beta-2 adrenergic receptor (Homo sapiens) (P07550 whole entry, looked up): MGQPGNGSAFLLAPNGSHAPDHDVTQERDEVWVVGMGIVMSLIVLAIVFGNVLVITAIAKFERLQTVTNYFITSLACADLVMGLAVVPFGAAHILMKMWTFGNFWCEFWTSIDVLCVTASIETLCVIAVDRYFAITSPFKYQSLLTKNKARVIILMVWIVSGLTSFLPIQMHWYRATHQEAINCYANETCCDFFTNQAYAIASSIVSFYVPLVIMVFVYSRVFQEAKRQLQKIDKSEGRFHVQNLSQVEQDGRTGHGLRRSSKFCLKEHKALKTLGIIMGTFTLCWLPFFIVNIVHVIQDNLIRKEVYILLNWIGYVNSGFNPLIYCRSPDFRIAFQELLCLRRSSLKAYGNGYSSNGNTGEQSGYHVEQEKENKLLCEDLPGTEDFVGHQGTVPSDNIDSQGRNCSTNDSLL
Sequence of KiSS-1 receptor (Homo sapiens) (Q969F8 whole entry, looked up): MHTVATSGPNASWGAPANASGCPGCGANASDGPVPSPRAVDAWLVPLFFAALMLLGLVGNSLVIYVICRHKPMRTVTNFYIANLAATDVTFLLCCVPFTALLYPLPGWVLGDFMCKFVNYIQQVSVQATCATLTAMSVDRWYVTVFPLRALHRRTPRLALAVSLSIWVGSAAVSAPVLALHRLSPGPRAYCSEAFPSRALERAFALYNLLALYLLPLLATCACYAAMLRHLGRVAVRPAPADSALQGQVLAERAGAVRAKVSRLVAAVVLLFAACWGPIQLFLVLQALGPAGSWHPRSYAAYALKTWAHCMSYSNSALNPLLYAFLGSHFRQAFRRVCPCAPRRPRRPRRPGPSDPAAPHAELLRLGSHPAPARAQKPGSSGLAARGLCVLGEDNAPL
Sequence of Gonadotropin-releasing hormone receptor (Homo sapiens) (P30968 whole entry, looked up): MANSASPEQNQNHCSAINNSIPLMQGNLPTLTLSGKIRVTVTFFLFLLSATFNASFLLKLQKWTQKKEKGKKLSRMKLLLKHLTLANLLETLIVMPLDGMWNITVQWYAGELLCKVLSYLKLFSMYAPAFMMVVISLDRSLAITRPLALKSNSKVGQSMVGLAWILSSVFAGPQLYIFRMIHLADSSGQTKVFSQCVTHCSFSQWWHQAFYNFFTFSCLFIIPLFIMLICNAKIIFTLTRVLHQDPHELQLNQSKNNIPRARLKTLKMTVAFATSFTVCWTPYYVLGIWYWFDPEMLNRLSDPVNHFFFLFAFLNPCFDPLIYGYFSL
Sequence of Muscarinic acetylcholine receptor M1 (Homo sapiens) (P11229 whole entry, looked up): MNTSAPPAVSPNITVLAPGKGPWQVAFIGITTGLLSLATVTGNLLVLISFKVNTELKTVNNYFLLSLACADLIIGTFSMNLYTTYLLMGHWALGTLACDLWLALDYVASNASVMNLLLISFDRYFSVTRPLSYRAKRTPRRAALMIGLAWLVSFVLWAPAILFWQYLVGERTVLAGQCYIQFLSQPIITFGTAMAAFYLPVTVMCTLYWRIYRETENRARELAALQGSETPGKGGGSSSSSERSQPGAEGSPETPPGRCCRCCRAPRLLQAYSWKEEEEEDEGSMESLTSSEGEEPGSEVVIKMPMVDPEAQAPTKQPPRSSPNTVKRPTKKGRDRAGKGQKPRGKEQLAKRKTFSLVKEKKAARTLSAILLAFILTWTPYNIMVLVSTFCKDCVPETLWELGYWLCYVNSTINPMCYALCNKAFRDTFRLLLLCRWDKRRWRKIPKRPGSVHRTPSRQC
Sequence of 5-hydroxytryptamine receptor 2A (Homo sapiens) (P28223 whole entry, looked up): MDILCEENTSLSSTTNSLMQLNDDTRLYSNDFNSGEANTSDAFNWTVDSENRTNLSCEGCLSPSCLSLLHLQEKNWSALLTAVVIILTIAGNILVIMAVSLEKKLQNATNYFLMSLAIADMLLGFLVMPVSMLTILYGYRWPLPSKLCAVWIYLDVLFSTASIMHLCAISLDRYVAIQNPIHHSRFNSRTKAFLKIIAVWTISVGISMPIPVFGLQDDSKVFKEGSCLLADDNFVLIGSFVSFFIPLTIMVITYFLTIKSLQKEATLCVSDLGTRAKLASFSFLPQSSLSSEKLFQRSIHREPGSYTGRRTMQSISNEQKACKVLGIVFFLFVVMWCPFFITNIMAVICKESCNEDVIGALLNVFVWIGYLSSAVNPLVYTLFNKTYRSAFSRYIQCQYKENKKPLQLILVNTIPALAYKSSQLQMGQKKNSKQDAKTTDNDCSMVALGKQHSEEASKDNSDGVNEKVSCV

Take `Cc1cc(O)c2c(c1)C(=O)c1cccc(O)c1C2=O`: the Potency result in experiment [1], in experiment [3], in experiment [6], in experiment [7], in experiment [8] and in [9] was “inactive” each time. Besides, the Potency entry in experiment [10], in experiment [11], in experiment [12], in [13], in experiment [14] and in [15] was “inactive” in each case. In addition, the Potency result in experiment [16] and in experiment [17] was “inactive” each time. Further, the Potency in [2] was 8.43 µM (active). The result in experiment [4] and in experiment [5] was inactive.
Take `CCCCCCCCCCOCC(O)CN` (centres undefined): the figures for the Potency in [1], in [12] and in experiment [13] were 37.6 µM (active), 18.3 µM (active) and 9.52 µM (active), respectively. Also, the Potency entry in [2], in experiment [3], in experiment [6], in experiment [7], in experiment [8] and in experiment [9] was “inactive” each time. Further, the Potency entry in experiment [10], in experiment [11], in experiment [14], in experiment [18], in experiment [19] and in experiment [17] was “inactive” each time. In addition, the outcome in experiment [4] and in [5] was inactive.
Take `CCCCCCCC[Si](OCC)(OCC)OCC`: the Potency entry in experiment [1], in [2], in experiment [3], in experiment [6], in experiment [7] and in experiment [8] was “inactive” each time. The Potency entry in [9], in experiment [10], in experiment [11], in [12], in experiment [13] and in experiment [14] was “inactive” in each case. Besides, the Potency result in experiment [20], in experiment [15], in experiment [16], in experiment [19] and in experiment [17] was “inactive” throughout. In addition, the result in experiment [4] and in experiment [5] was inactive.
As to `COc1ccccc1N1CCN(CC(O)COc2cc(OC)c(OC)c(OC)c2)CC1` (centres undefined), the Potency result in experiment [1], in experiment [2], in experiment [3], in experiment [6], in experiment [7] and in [8] was “inactive” each time. For the same compound, the Potency entry in [9], in experiment [10], in experiment [11], in experiment [12], in experiment [13] and in [18] was “inactive” throughout. The Potency result in experiment [20], in experiment [15] and in experiment [16] was “inactive” each time. For the same compound, the result in [4] and in experiment [5] was inactive.
For `COC(=O)CC#N`, the Potency result in experiment [1], in experiment [2], in [3], in experiment [6], in [7] and in [8] was “inactive” in each case. For the same compound, the Potency result in experiment [9], in [10], in experiment [11], in experiment [12], in experiment [13] and in experiment [18] was “inactive” each time. The Potency entry in experiment [20], in experiment [15], in experiment [16], in experiment [19] and in [17] was “inactive” in each case. Also, the result in [4] and in [5] was inactive.
On to `Cc1nc2ccc(Cl)cc2[nH]1`, for which the Potency result in [1], in experiment [2], in experiment [3], in [6], in [7] and in experiment [8] was “inactive” throughout. For the same compound, the Potency result in experiment [9], in experiment [10], in [11], in experiment [12], in experiment [13] and in [14] was “inactive” throughout. Also, the Potency entry in [18], in experiment [16] and in experiment [17] was “inactive” throughout. Besides, the result in experiment [4] and in experiment [5] was inactive.
As for `C/C=C(\C)C#N`, the Potency entry in experiment [1], in experiment [2], in experiment [3], in experiment [6], in [7] and in [8] was “inactive” throughout. Besides, the Potency entry in [9], in [10], in experiment [11], in experiment [12], in experiment [13] and in [14] was “inactive” throughout. Besides, the Potency entry in experiment [20], in experiment [15], in experiment [16] and in [17] was “inactive” throughout. Moreover, the result in [4] and in experiment [5] was inactive.

For the origin of these results see PubChem BioAssay (Tox21).
